In PubChem BioAssay (NCATS):
Inconclusive results are not listed. Where a call stands in place of a potency, no number is given. Values without a mark were called inactive. Activity calls are given as the source filed them. The call rests on the fitted dose curve; in most records, active means well fitted curve in the direction sought with a large enough effect; inconclusive means small, poorly fitted or top-dose-only effect, or another doubt; inactive means no such curve, though single readings can be large; an effect the other way counts as inactive or inconclusive.

Assays:
CRL-7250 = normal cell line; assay: Cytotoxic Profiling of Annotated Libraries Using Quantitative High-Throughput Screening (AID 1296008); conditions: Five cell lines viability, CellTiter-Glo ATP luminescence, 48-72 h; max response: active compounds read low; further: nearly all actives have a fitted effect of over 60% in size; further: potency means the concentration at half of the fitted maximal effect
Method in brief: (§1)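 Cytotoxicity was measured as CellTiter-Glo ATP luminescence, read after 10 min at room temperature. Compound treatment of the cells lasted 48 or 72 hr at 37 degrees Celsius in a qHTS format.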

HaCat [1] = assay: as above; conditions: Five cell lines viability, CellTiter-Glo ATP luminescence, 48-72 h; max response: active compounds read low
Method in brief: as §1

NIH3T3 [2] = assay: as above; conditions: Five cell lines viability, CellTiter-Glo ATP luminescence, 48-72 h; max response: active compounds read low
Method in brief: as §1

HACAT [3] = assay: qHTS assay to identify novel small-molecules to repurpose for Merkel cell carcinoma treatment (AID 1296009); conditions: MCC and control cell lines, CellTiter-Glo viability, 72 h; at 44.8 µM (top of the series) unless noted; further: nearly all actives have a fitted effect of over 60% in size
Method in brief: (§2)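 72 hr, 37 degree celsius; NPC 8-pt / MIPE 11-pt dose response; compound pinned in DMSO; CellTiter-Glo, 10 min RT, luminescence; normalized to no-cell and DMSO controls.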

C33A = assay: Primary qHTS to identify gynecologic anti-cancer compounds using libraries of approved drugs and bioactive compounds (AID 1345084); conditions: Gynecologic cancer cell panel viability, ATPlite luminescence, 48 h; series mostly up to 57.5 µM; further: nearly all actives have a fitted effect of over 55% in size; further: potency means the concentration at half of the fitted maximal effect
Method in brief: (§3)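 Cell viability after 48 h drug treatment, ATPlite luminescence readout; five doses.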

CAOV3 = assay: as above; conditions: Gynecologic cancer cell panel viability, ATPlite luminescence, 48 h; series mostly up to 57.5 µM
Method in brief: as §3

CASKI = assay: as above; conditions: Gynecologic cancer cell panel viability, ATPlite luminescence, 48 h; series mostly up to 57.5 µM
Method in brief: as §3

Es-2 = assay: as above; conditions: Gynecologic cancer cell panel viability, ATPlite luminescence, 48 h; series mostly up to 57.5 µM
Method in brief: as §3

HeLa = assay: as above; conditions: Gynecologic cancer cell panel viability, ATPlite luminescence, 48 h; series mostly up to 57.5 µM
Method in brief: as §3

Hek293T = assay: as above; conditions: Gynecologic cancer cell panel viability, ATPlite luminescence, 48 h, control line for the selectivity index; series mostly up to 57.5 µM
Method in brief: as §3

JEG-3 = assay: as above; conditions: Gynecologic cancer cell panel viability, ATPlite luminescence, 48 h; series mostly up to 57.5 µM
Method in brief: as §3

OV90 = assay: as above; conditions: Gynecologic cancer cell panel viability, ATPlite luminescence, 48 h; series mostly up to 57.5 µM
Method in brief: as §3

NIH3T3 [4] = assay: qHTS assay to identify novel small-molecules to repurpose for Merkel cell carcinoma treatment (AID 1296009); conditions: MCC and control cell lines, CellTiter-Glo viability, 72 h; series mostly up to 44.8 µM; further: nearly all actives have a fitted effect of over 60% in size
Method in brief: as §2

`CCCCCCCOc1cc2c(cc1/C(C)=C/c1ccc(C(=O)O)cc1)C(C)(C)CCS2(=O)=O` was tested, and the outcome (CRL-7250) was “inactive”, the outcome (HaCat [1]) was “inactive” and the outcome (NIH3T3 [2]) was “inactive”. The outcome (HACAT [3]) was “inactive”, the Potency (C33A) was “inactive” and the Potency (CAOV3) was “inactive”. The Potency (CASKI) was “inactive”, the Potency (Es-2) was “inactive” and the Potency (HeLa) was “inactive”. For the same compound, the Potency (Hek293T) was “inactive”, the Potency (JEG-3) was “inactive” and the Potency (OV90) was “inactive”.
In the case of `O=C(NCCCCN1CCN(c2cccc(Cl)c2Cl)CC1)c1cc2ccccc2s1`, the max response (CRL-7250) is reported as -20.7%, the outcome (HaCat [1]) is reported as “inactive” and the max response (NIH3T3 [2]) is reported as -29.5%. For the same compound, the outcome (HACAT [3]) was “inactive”, the Potency (CAOV3) was “inactive” and the Potency (CASKI) was “inactive”. The Potency (Es-2) was “inactive”, the Potency (HeLa) was “inactive” and the Potency (Hek293T) was “inactive”. For the same compound, the Potency (OV90) was “inactive”.
For `Cc1onc(-c2ccccc2)c1C(=O)N1CCN(c2ccc([N+](=O)[O-])cc2Cl)CC1`, the max response (CRL-7250) was -3.78%, the outcome (HaCat [1]) was “inactive” and the max response (NIH3T3 [2]) was 4.81%. For the same compound, the outcome (HACAT [3]) was “inactive”, the Potency (C33A) was “inactive” and the Potency (CASKI) was “inactive”. The Potency (Es-2) was “inactive”, the Potency (HeLa) was “inactive” and the Potency (Hek293T) was “inactive”. The Potency (JEG-3) was “inactive” and the Potency (OV90) was “inactive”.
With `C/C=C/[C@@H]1C=C[C@@H]2C[C@H](C)CC[C@H]2[C@]1(C)/C(O)=C1/C(=O)[C@@H](CO)N(C)C1=O` the outcome (CRL-7250) was “inactive”, the max response (HaCat [1]) was 3.96% and the outcome (NIH3T3 [2]) was “inactive”. For the same compound, the Potency (NIH3T3 [4]) was “inactive”, the Potency (CAOV3) was “inactive” and the Potency (CASKI) was “inactive”. For the same compound, the Potency (Es-2) was “inactive”, the Potency (HeLa) was “inactive” and the Potency (Hek293T) was “inactive”. The Potency (JEG-3) was “inactive” and the Potency (OV90) was “inactive”.
In the case of `C/C=C/CCC1Cc2cc(O)c(CCCC)c(O)c2C(=O)O1` (configuration not stated), the outcome (CRL-7250) is reported as “inactive”, the outcome (HaCat [1]) is reported as “inactive” and the max response (NIH3T3 [2]) is reported as 2.45%. The outcome (HACAT [3]) was “inactive”, the Potency (C33A) was “inactive” and the Potency (CAOV3) was “inactive”. The Potency (CASKI) was “inactive”, the Potency (Es-2) was “inactive” and the Potency (HeLa) was “inactive”. For the same compound, the Potency (Hek293T) was “inactive”, the Potency (JEG-3) was “inactive” and the Potency (OV90) was “inactive”.
With `CC(C)=C[C@@H]1[C@H](CO[C@@H]2O[C@H](CO)[C@@H](O)[C@H](O)[C@H]2O)C1(C)C` the outcome (CRL-7250) was “inactive”, the outcome (HaCat [1]) was “inactive” and the max response (NIH3T3 [2]) was 4.21%. For the same compound, the outcome (HACAT [3]) was “inactive”, the Potency (C33A) was “inactive” and the Potency (CAOV3) was “inactive”. The Potency (CASKI) was “inactive”, the Potency (Es-2) was “inactive” and the Potency (HeLa) was “inactive”. The Potency (Hek293T) was “inactive”, the Potency (JEG-3) was “inactive” and the Potency (OV90) was “inactive”.
In the case of `O=C(Nc1ccc(Cl)cc1)Nc1cccc(-c2cccc(N3CCCC3)n2)c1`, the max response (CRL-7250) is reported as -4.95%, the outcome (HaCat [1]) is reported as “inactive” and the max response (NIH3T3 [2]) is reported as 1.43%. For the same compound, the outcome (HACAT [3]) was “inactive”, the Potency (C33A) was “inactive” and the Potency (CAOV3) was “inactive”. The Potency (CASKI) was “inactive”, the Potency (Es-2) was “inactive” and the Potency (HeLa) was “inactive”. The Potency (Hek293T) was “inactive” and the Potency (OV90) was “inactive”.
For `Cc1cc(C(=O)Cn2cc(C#N)ccc2=O)c(C)n1Cc1ccccc1`, the max response (CRL-7250) was -5.73%, the outcome (HaCat [1]) was “inactive” and the outcome (NIH3T3 [2]) was “inactive”. The outcome (HACAT [3]) was “inactive”, the Potency (C33A) was “inactive” and the Potency (CAOV3) was “inactive”. The Potency (CASKI) was “inactive”, the Potency (Es-2) was “inactive” and the Potency (HeLa) was “inactive”. For the same compound, the Potency (JEG-3) was “inactive” and the Potency (OV90) was “inactive”.
For `O=C(NO)c1ccc(CC(=O)N(CCO)c2ccccc2)cc1`, the max response (CRL-7250) was 0.727%, the outcome (HaCat [1]) was “inactive” and the max response (NIH3T3 [2]) was -4.33%. The outcome (HACAT [3]) was “inactive”, the Potency (C33A) was “inactive” and the Potency (CAOV3) was “inactive”. The Potency (CASKI) was “inactive”, the Potency (Es-2) was “inactive” and the Potency (HeLa) was “inactive”. For the same compound, the Potency (Hek293T) was “inactive” and the Potency (OV90) was “inactive”.
In the case of `CNc1nc(NCc2ccc(NS(C)(=O)=O)cc2Cl)cc(-c2ccccn2)n1`, the Potency (CRL-7250) is reported as 20.6 µM (active), the outcome (HaCat [1]) is reported as “inactive” and the max response (NIH3T3 [2]) is reported as -15.9%. The outcome (HACAT [3]) was “inactive”, the Potency (C33A) was “inactive” and the Potency (CAOV3) was “inactive”. The Potency (CASKI) was “inactive”, the Potency (HeLa) was “inactive” and the Potency (JEG-3) was “inactive”.
With `Cc1cc(C)cc(-c2cnc3cc(Cl)c(-c4cccc(O)c4)cc3c2OCCCN)c1` the max response (CRL-7250) was 3.3%, the outcome (HaCat [1]) was “inactive” and the max response (NIH3T3 [2]) was -0.922%. The outcome (HACAT [3]) was “inactive”, the Potency (C33A) was “inactive” and the Potency (CAOV3) was “inactive”. The Potency (CASKI) was “inactive”, the Potency (Es-2) was “inactive” and the Potency (HeLa) was “inactive”. The Potency (Hek293T) was “inactive”, the Potency (JEG-3) was “inactive” and the Potency (OV90) was “inactive”.
For `CCC(C)CNCC(=O)N1CCC2SC=CC2C1COc1cccc(C)c1` (configuration not stated), the max response (CRL-7250) was -4.73%, the max response (HaCat [1]) was 3.39% and the max response (NIH3T3 [2]) was -20.9%. For the same compound, the Potency (C33A) was “inactive”, the Potency (CAOV3) was “inactive” and the Potency (CASKI) was “inactive”. The Potency (Es-2) was “inactive”, the Potency (HeLa) was “inactive” and the Potency (Hek293T) was “inactive”. For the same compound, the Potency (JEG-3) was “inactive” and the Potency (OV90) was “inactive”.
For `CCN(Cc1cc(Nc2nc(C)cn3c(-c4cn[nH]c4)cnc23)sn1)C(C)(C)CO`, the Potency (CRL-7250) was 0.0731 µM (active), the Potency (HaCat [1]) was 1.46 µM (active) and the Potency (NIH3T3 [2]) was 0.461 µM (active). The Potency (Es-2) was 3.16 µM (active) and the Potency (Hek293T) was 3.55 µM (active).
`Cc1c(OCc2cccc(-c3ccc(C(=O)O)cc3)c2)cc2c(c1C)C(=O)C(C1CCCC1)C2` (configuration not stated) gave a max response (CRL-7250) of 3.68%, a max response (HaCat [1]) of -12% and a max response (NIH3T3 [2]) of -4.46%. For the same compound, the Potency (C33A) was “inactive”, the Potency (Es-2) was “inactive” and the Potency (HeLa) was “inactive”. The Potency (Hek293T) was “inactive”, the Potency (JEG-3) was “inactive” and the Potency (OV90) was “inactive”.
